In the supplement of paper PMC6089552:
Screen size: about 3,200 compounds; about 300 (9.4%) showed activity. The list comes from a sample in which actives are over-represented; it also holds similar structures and randomly drawn compounds.

Tested on: A673/TR/shEF
Assay: cell viability (LOESS-normalised, relative to median of negative controls) (log2 ratio); higher = more viable cells (less compound effect), active = hit call of the paper (over 3 MAD below the median)
Conditions: treatment time: 72 h
Outline: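 A673/TR/shEF Ewing sarcoma cells (1,500 per well, 384-well plates) were grown with or without doxycycline to induce EWS-FLI1 shRNA knockdown, starting 24 h before compounds. Library compounds at two or more concentrations, with DMSO controls, were added for three days. Cell viability was read by CellTiter-Glo luminescence on an Envision reader, then LOESS-corrected per plate, divided by the median of negative controls and log2-transformed. Hits were wells at least three median absolute deviations from the median of all screened wells.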

[1] = 0.25 µM, library screen: screen1, EWS-FLI1 expression: high (no doxycycline)
[2] = 0.25 µM, library screen: screen1, EWS-FLI1 expression: low (doxycycline-induced shRNA knockdown)
[3] = 2.5 µM, library screen: screen1, EWS-FLI1 expression: high (no doxycycline)
[4] = 2.5 µM, library screen: screen1, EWS-FLI1 expression: low (doxycycline-induced shRNA knockdown)
[5] = 0.025 µM, library screen: screen2, EWS-FLI1 expression: high (no doxycycline)
[6] = 0.025 µM, library screen: screen2, EWS-FLI1 expression: low (doxycycline-induced shRNA knockdown)
[7] = 0.25 µM, library screen: screen2, EWS-FLI1 expression: high (no doxycycline)
[8] = 0.25 µM, library screen: screen2, EWS-FLI1 expression: low (doxycycline-induced shRNA knockdown)
[9] = 2.5 µM, library screen: screen2, EWS-FLI1 expression: high (no doxycycline)
[10] = 2.5 µM, library screen: screen2, EWS-FLI1 expression: low (doxycycline-induced shRNA knockdown)
[11] = 25 µM, library screen: screen2, EWS-FLI1 expression: high (no doxycycline)
[12] = 25 µM, library screen: screen2, EWS-FLI1 expression: low (doxycycline-induced shRNA knockdown)

Measured: cell viability (log2)

CC1(C)C(=O)C=C[C@]2(C)C3CC[C@@]4(C)[C@H](c5ccoc5)C[C@H]5O[C@]54C3[C@H](O)CC12 (some centres not stated)
inactive: [1] 0.0404 | [2] 0.00309 | [3] 0.102 | [4] 0.0462

C[C@H]1C(=O)O[C@@H]2CCN3CC=C(COC(=O)[C@](C)(O)[C@]1(C)O)[C@H]23
inactive: [5] 0.0665 | [6] 0.0541 | [1] 0.00981 | [2] 0.0549 | [7] 0.122 | [8] 0.0363 | [3] 0.0901 | [4] 0.111 | [9] 0.0833 | [10] 0.0416 | [11] 0.0406 | [12] 0.0625

Cc1c(O)c(O)cc2c1CC=C1[C@@]2(C)CC[C@@]2(C)[C@@H]3C[C@](C)(C(=O)O)CC[C@]3(C)CC[C@]12C
inactive: [1] 0.102 | [2] 0.0187 | [3] 0.0348 | [4] 0.22

COC(=O)[C@]1(C)CC[C@]2(C)CC[C@]3(C)C4=CCc5c(cc(O)c(O)c5C)[C@]4(C)CC[C@@]3(C)[C@@H]2C1
inactive: [1] 0.0264 | [2] 0.158
active: [3] -1.44 | [4] -0.357

CC1=C(O)C(=O)C=C2C1=CC=C1[C@@]2(C)CC[C@@]2(C)[C@@H]3C[C@](C)(C(=O)O)CC[C@]3(C)CC[C@]12C
inactive: [5] 0.14 | [6] 0.0632 | [1] 0.0936 | [2] 0.0786 | [7] 0.154 | [8] 0.0872 | [4] 0.0632
active: [3] -1.03 | [9] -4.23 | [10] -0.301 | [11] -4.23 | [12] -3.9

COC(=O)[C@]1(C)CC[C@]2(C)CC[C@]3(C)C4=CC=C5C(=CC(=O)C(O)=C5C)[C@]4(C)CC[C@@]3(C)[C@@H]2C1
active: [3] -2.91 | [4] -3.05
inactive: [1] -0.0347 | [2] 0.133

NCC(CC(=O)O)c1ccc(Cl)cc1 (configuration not stated)
inactive: [1] 0.0966 | [2] 0.12 | [7] 0.221 | [8] 0.138 | [3] 0.123 | [4] 0.15 | [9] 0.124 | [10] 0.0836

CCC(N)C(O)c1ccc(O)c(O)c1 (configuration not stated)
inactive: [1] 0.161 | [2] 0.0223 | [3] 0.0883 | [4] 0.0282

C[C@]12CC[C@H](O)CC1=CC[C@@H]1[C@@H]2CC[C@]2(C)C(=O)CC[C@@H]12
inactive: 0.103 µM, library screen: screen3, EWS-FLI1 expression: high (no doxycycline) -0.0409 | 0.103 µM, library screen: screen3, EWS-FLI1 expression: low (doxycycline-induced shRNA knockdown) 0.0562 | [1] 0.164 | [2] 0.131 | [7] 0.133 | [8] 0.0866 | 0.308 µM, library screen: screen3, EWS-FLI1 expression: high (no doxycycline) 0.0564 | 0.308 µM, library screen: screen3, EWS-FLI1 expression: low (doxycycline-induced shRNA knockdown) 0.076 | 0.926 µM, library screen: screen3, EWS-FLI1 expression: high (no doxycycline) -0.013 | 0.926 µM, library screen: screen3, EWS-FLI1 expression: low (doxycycline-induced shRNA knockdown) 0.0349 | [3] 0.137 | [4] 0.104 | [9] 0.173 | [10] 0.152 | 2.8 µM, library screen: screen3, EWS-FLI1 expression: high (no doxycycline) 0.0481 | 2.8 µM, library screen: screen3, EWS-FLI1 expression: low (doxycycline-induced shRNA knockdown) 0.0405 | 8.3 µM, library screen: screen3, EWS-FLI1 expression: high (no doxycycline) 0.0125 | 8.3 µM, library screen: screen3, EWS-FLI1 expression: low (doxycycline-induced shRNA knockdown) 0.0569 | 25 µM, library screen: screen3, EWS-FLI1 expression: high (no doxycycline) -0.0287 | 25 µM, library screen: screen3, EWS-FLI1 expression: low (doxycycline-induced shRNA knockdown) -0.0258

CCC(C)C(=O)O[C@@H]1C[C@@]2(C)[C@H](c3ccoc3)OC(=O)CC23OC2(C)OC14C1(C)[C@@H](CC(=O)OC)C5(C)CC1(O)C(O)([C@@H](OC(C)=O)C43O2)[C@H]5OC(=O)C1(C)OC1C (some centres not stated)
inactive: [1] 0.0892 | [2] 0.0664 | [3] 0.0941 | [4] 0.178

O=C(O)COc1cc(Cl)c(Cl)cc1Cl
inactive: [1] 0.0712 | [2] 0.0603 | [3] 0.0828 | [4] 0.0118

c1ccc2c3c([nH]c2c1)CNCC3
inactive: [1] 0.101 | [2] 0.0693 | [3] 0.2 | [4] 0.0982

FC(F)(F)c1cccc(N2CCNCC2)c1
inactive: [1] 0.112 | [2] 0.0689 | [3] 0.176 | [4] 0.0985

CN1C2CCC1CC(OC(c1ccccc1)c1ccc(Cl)cc1)C2 (configuration not stated)
inactive: [7] 0.142 | [8] 0.124 | [9] 0.232 | [10] 0.111

CC(C)CC(NC(=O)C(Cc1ccccc1)NC(=O)CNC(=O)CNC(=O)C(N)Cc1ccc(O)cc1)C(=O)O (configuration not stated)
inactive: [1] 0.0697 | [2] 0.0904 | [3] 0.0902 | [4] 0.179

c1ccc2c(c1)[nH]c1cnccc12
inactive: [1] 0.0149 | [2] -0.0111 | [3] 0.101 | [4] 0.0791

Cc1nccc2c1[nH]c1ccccc12
inactive: [1] 0.0742 | [2] 0.0176 | [7] 0.227 | [8] 0.0311 | [3] 0.126 | [4] 0.136 | [9] 0.107 | [10] 0.0839

Cc1c2ccncc2c(C)c2c1[nH]c1ccccc12
active: [9] -0.136
inactive: [7] 0.0843 | [8] 0.00884 | [10] -0.00745
